# Screens (PubChem BioAssay)
# A selection: hits, their analogues and other compounds. The true share with any hit is near 7.1%.
# ATXN2 expr inh: Primary qHTS for Inhibitors of ATXN expression. HEK-293 ATXN2-luciferase reporter, luminescence, 24 h. Potency, µM (titrated, usually from 57 µM), for the others: at the highest dose activity change, negative = inhibition, hits mostly inhibitors. actives 0.72% (n = 360,000); note: potency is the fitted concentration of half-maximal effect; % is set by controls: 0 for no effect and ±100 for the full control effect; nearly all actives have a fitted effect of over 55% in size
#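 qHTS (up to 57 uM final) was run with 24 h compound exposure of reporter cells at 37 °C. Each well was multiplexed: SteadyGlo luminescence measured ATXN2-luciferase expression after a fluorogenic Gly-Phe-AFC viability readout (25 uM final).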
# MCF10A rerep: A quantitative high throughput screen for small molecules that induce DNA re-replication in MCF 10a normal breast cells. Potency, µM (titrated, usually from 46.1 µM), without a hit: top-dose activity, positive = re-replication, hits mostly activators. actives 2.9% (n = 350,000). AID 624296, 2012. MCF 10A DNA re-replication, Hoechst nuclear intensity, 48 h; note: potency is the fitted concentration of half-maximal effect; % of control where 0% means no effect; nearly all actives have a fitted effect of over 50% in size
# ATXN viability: Viability Counterscreen for Primary qHTS for Inhibitors of ATXN expression; Potency, µM (doses to about 56.7 µM), most hits filed as cytotoxic; S2 cells (HEK-293 line with an ATXN2-luciferase reporter) viability, CellTiter-Fluor protease fluorescence, 24 h; actives 0.49% (n = 400,000); note: potency is the fitted concentration of half-maximal effect; nearly all actives have a fitted effect of over 40% in size
# IL-1B inflam inh: qHTS for Inhibitors of Inflammasome Signaling: IL-1-beta AlphaLISA Primary Screen; THP-1 LPS/ATP IL-1B secretion, AlphaLISA, 16 h; stronger effect = lower value; activity change, % at 57.5 µM; actives 4.7% (n = 360,000); AID 743279, 2014; in the data active = activity change below about -50%; inconclusive = mostly about -30% to -49%; note: % is set by controls: 0 for no effect and ±100 for the full control effect
#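 THP-1 cells pretreated 1 hr with compounds (up to 57.5 uM final), then stimulated with LPS (250 ng/mL final) plus ATP (1.25 mM final); secreted IL-1B measured by AlphaLISA after 16 hr, decreased signal indicating inhibition.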
# SW480 rereplic: A quantitative high throughput screen for small molecules that induce DNA re-replication in SW480 colon adenocarcinoma cells; SW480 DNA re-replication, Hoechst DNA content imaging, 48 h; Potency, µM (top dose mostly 46.1 µM), inactives show at the top dose re-replication activation, hits mostly activators; actives 1.8% (n = 340,000); note: potency is the fitted concentration of half-maximal effect; % of control where 0% means no effect; nearly all actives have a fitted effect of over 55% in size
#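 Image-based DNA-content assay: after two days of treatment, nuclei were labelled with the DNA dye Hoechst and imaged, and hits were compounds raising the count of nuclei showing high fluorescence intensity.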
# PINK1 expr mod: A Quantitative High throughput Screen to Identify Chemical Modulators of PINK1 Expression. actives 0.2% (n = 410,000). Potency, µM (highest dose often 76.6 µM), inactives show at the highest dose activation (PINK1 increase), actives largely listed as activators. PINK1 immunofluorescence, high-content cytometry, 24 h. AID 624263, 2012; active = well fitted activation curve with a large enough effect; inconclusive = small, poorly fitted or top-dose-only effect; cell line not stated here; note: potency is the fitted concentration of half-maximal effect; % of control where 0% means no effect; nearly all actives have a fitted effect of over 65% in size
#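 Stable cell line, 250 cells/well, 12 h attachment; compounds pinned at 5 concentrations, 24 h; CCCP control. Fixed with nuclear dye, primary antibodies 12 h at 10 degrees C, secondary plus cell stain; laser-scanning cytometer read.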
# The depositor's hits bear a star; i = inactive; ? = inconclusive; . = no result shown; [ ] = dose if it differs, or a comment. Unless noted, calls come from the whole dose curve; as a rule, active = well fitted curve in the direction sought with a large enough effect; inconclusive = small, poorly fitted or top-dose-only effect, or another doubt; inactive = no such curve, though single readings can be large; an effect the other way counts as inactive or inconclusive.
SMILES,ATXN2 expr inh,MCF10A rerep,ATXN viability,IL-1B inflam inh,SW480 rereplic,PINK1 expr mod
O=C(NCc1ccccn1)c1cnn(-c2nccc(-c3ccccc3F)n2)c1C1CC1,.,.,i,.,.,-0.7%
COc1cc(C2C(C#N)=C(N)N(c3cccnc3)C3=C2C(=O)CCC3)ccc1O (stereo unspecified),4.6%,2.3%,i,-59.1*,-5.4%,.
CNC(=O)c1c(NC(=O)c2ccc(S(=O)(=O)N3CCCc4ccccc43)cc2)sc2c1CCN(C)C2,?,20.6µM*,i,61.2,?,?
COc1cccc(N2CCN(C(=O)c3cnc4c(-c5ccc(F)cc5)c(C)nn4c3C)CC2)c1,.,.,.,.,.,-0.5%
Cc1cc(NC(=O)COC(=O)CCS(=O)(=O)c2ccc(C)c(C)c2)no1,-2.8%,-6.6%,i,-12.3,-1.1%,-0.2%
COc1cccc(/C=C/C(=O)c2ccc[nH]2)c1,101.7%,?,i,-93.1*,?,-0.1%
O=C(CN1c2ccccc2Sc2ccccc21)NNC(=O)Nc1ccc(Cl)c(Cl)c1,-10.4%,16.4µM*,i,-92.0*,?,11.3%
CCc1ccccc1NC(=O)c1noc2c1CC(C(C)(C)C)CC2 (stereo unspecified),0.3%,.,i,.,.,3.2%
CCCn1c(O)c(/C=C2\C=NN=C2c2ccccc2)sc1=S,-29.8%,9.2µM*,?,?,8.9%,?
Cc1ccc(-n2cccn2)c(CN2CCCC(C(=O)c3ccc4c(c3)OCO4)C2)c1 (stereo unspecified),?,19.4%,i,-59.6*,17.8%,?
COc1ccccc1/C=N/n1c(N)c(C(=O)NC2CCCCC2)c2nc3ccccc3nc21,3.6%,10.3µM*,i,-8.9,4.11µM*,8.4%
C#CCNC(=O)C1=C[C@@H](c2cn(C(C)=O)c3ccccc23)C[C@@H](OCc2ccc(CO)cc2)O1,-5.9%,5.2%,i,16.6,?,0.2%
O=S(=O)(c1ccc2ccccc2c1)N1CCN(c2nc(-c3ccccc3)nc3ccccc23)CC1,.,.,.,.,.,-0.3%
COc1ccc(Cl)cc1NC(=O)CSc1nc2sccc2c(=O)[nH]1,-37.9%,20.6µM*,i,53.9,-4.7%,5.8%
COCCN(CCOc1cc(C)cc(C)c1)Cc1ccc(Cl)cc1,-0.3%,18.4µM*,i,6.9,?,17.9%
CCOC(=O)c1cccc(NS(=O)(=O)c2ccc(-c3cnc(C4CC4)o3)cc2)c1,-22.9%,.,?,.,.,4.0%
CSc1nc(Cl)c(Cc2ccc(OC(C)C)cc2)c(N(C)C)n1,-15.2%,?,i,4.8,13.3%,1.5%
O=[N+]([O-])c1ccc(Cl)c(S(=O)(=O)Nc2ccc(-c3ccc(N4CCCC4)nn3)cc2)c1,5.2%,15.4%,?,-84.5*,-7.1%,-0.7%
c1ccc(-c2ccc(-c3csc4ncnc(Sc5nnnn5-c5ccccc5)c34)cc2)cc1,.,.,.,.,.,0.2%
C[N+](C)(C)CC(O)CC(=O)[O-] (stereo unspecified),14.0%,.,i,.,.,.
Cc1ccc(NNC(=S)Nc2ccc(C(C)C)cc2)c(C)c1,1.5%,7.31µM*,i,-108.5*,6.3%,?
COC(=O)C1=CN(CC2CCCO2)C=C(C(=O)OC)C1c1ccccc1C(F)(F)F (stereo unspecified),-5.2%,?,i,2.3,?,-0.3%
COc1ccc(N2CCN(C(=O)c3cc4cc(Cl)ccc4[nH]3)CC2)cc1,0.7%,7.9%,i,22.3,-2.5%,9.5%
CCc1ccc([C@@H]2CC=C(C(=O)O)[C@H](c3ccc(Cl)cc3)N2S(=O)(=O)c2ccc(C)cc2)cc1,1.2%,13µM*,?,0.0,-12.8%,0.0%
CCOC(=O)c1c(NC(=O)c2ccc(S(=O)(=O)N3CCC(C)CC3)cc2)sc2c1CCN(C)C2,.,.,.,.,.,20.8%
SMILES,ATXN2 expr inh,MCF10A rerep,ATXN viability,IL-1B inflam inh,SW480 rereplic,PINK1 expr mod
CC[C@@H](C)[C@@H]1CN([C@@H](C)CN2CCC[C@H]2CN2C(N)=NC[C@@H]2Cc2ccccc2)C(=N)N1CCc1ccc(Cl)c(Cl)c1,-3.7%,-14.7%,i,-25.4,-4.7%,1.0%
COc1ccc(/C=C/C(=O)N2CCc3c(cnc(C)c3CNS(=O)(=O)c3cccs3)C2)cc1,.,.,i,.,.,0.2%
COc1ccc(C(CNC(=O)c2cccc(S(=O)(=O)N3CCc4ccccc43)c2)N(C)C)cc1 (stereo unspecified),-8.8%,?,i,-74.9*,?,-0.8%
Cn1cc([N+](=O)[O-])c(C(=O)Nc2cc(Oc3cccnc3)cc([N+](=O)[O-])c2)n1,-19.5%,9.2µM*,?,-95.9*,10.3µM*,0.7%
CN1C/C(=C/c2cccnc2)C(=O)/C(=C/c2cccnc2)C1,20µM*,14.6µM*,?,-101.9*,?,-2.8%
CCc1cccc(NC(=O)Cn2c(C(=O)OC)cc3sc(Cl)cc32)c1,2.2%,.,i,.,.,0.0%
COc1ccc(CCNC(=O)[C@H](C)N2C(=O)N3CCc4c([nH]c5ccccc45)[C@@]3(C)C2=O)cc1OC,?,7.8%,?,1.0,-0.7%,0.9%
C/C=C/c1ccc(O)c(OC)c1,-3.3%,7.8%,i,-4.3,-1.2%,0.2%
CC(=O)c1cnn(-c2ccc(Cl)cc2)c1C,2.2%,-4.6%,i,8.9,1.9%,-2.2%
Cc1nc(Nc2ccc(Cl)cc2)c2nnn(Cc3ccccc3)c2n1,3.0%,23.1µM*,i,-0.6,11.3%,6.3%
CCc1ccc(NC(=O)[C@H](Cc2c[nH]c3ccccc23)NC(=O)[C@@H]2Cc3ccccc3CN2)cc1,3.3%,18.4µM*,i,-3.0,16.4µM*,0.1%
CC(=O)NC(c1cccs1)c1cc(F)c2cccnc2c1O (stereo unspecified),?,-18.3%,3.98µM*,.,?,-0.9%
Cc1ccc(Cn2ccc(NC(=O)c3nn(C)cc3[N+](=O)[O-])n2)cc1,19.5%,13µM*,i,-100.6*,11.6µM*,-4.1%
CCOC(=O)c1c(NC(=O)c2ccccc2)sc2c1CCc1ccccc1-2,-8.9%,20.6µM*,i,25.2,?,5.9%
O=C(Nc1cccc(Cl)c1Cl)c1snnc1-c1ccccc1,6.6%,8.0%,i,4.3,-3.1%,3.1%
N#Cc1nc(-c2ccc(OCc3ccc(Cl)cc3)cc2)oc1NCc1cccnc1,-13.8%,11.2µM*,i,3.9,-3.0%,14.2%
